In PubChem BioAssay (Tox21):
Results filed as inconclusive are left out. The source made the active and inactive calls. Unless noted, calls come from the whole dose curve; as a rule, active = well fitted curve in the direction sought with a large enough effect in the repeat runs; inconclusive = weak or mixed curves; inactive = no such curve, though single readings can be large; an effect the other way counts as inactive or inconclusive.

Experiments:
[1] = qHTS assay to identify small molecule agonists of the sonic hedgehog signaling (Shh) pathway (AID 1259368; calls by dose curve;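 note: NIH/3T3-derived 3T3Gli1-Luc cells carrying a stable Gli1-driven firefly luciferase reporter; series mostly up to about 92 µM; nearly all actives have a fitted effect of over 15% in size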)
In short: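 Steps: seed 3T3 Gli1-Luc cells, incubate 4 hr at 37 C, pin-transfer compounds in DMSO alongside a positive control, incubate 24 hr, add luciferase detection reagent, wait 30 min at room temperature, read luminescence.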

[2] = qHTS assay to identify small molecule antagonists of the sonic hedgehog signaling (Shh) pathway (AID 1259369; calls by dose curve; note: nearly all actives have a fitted effect of over 45% in size)
In short: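 Inhibition of Shh signalling is measured as reduced Gli1-response-element firefly luciferase output in an NIH/3T3-derived stable reporter clone stimulated with conditioned medium for 24hr.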

[3] = biological target: Estrogen receptor beta (Homo sapiens) (UniProt Q92731); test: qHTS assay to identify small molecule agonists of the estrogen receptor beta (ER-beta) signaling pathway (AID 1259377; active = well fitted activation curve with a large enough effect in the signal ratio in the repeat runs, not every such curve was filed as active; the % refers to the signal ratio)
In short: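 A UAS-controlled beta-lactamase reporter in ER-beta-UAS-bla HEK293T cells reports receptor activation. Compounds act for 16 hr at 37C in 2% charcoal-stripped serum, and a FRET substrate is read by fluorescence after 2 hours.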

[4] = biological target: Estrogen receptor beta (Homo sapiens) (UniProt Q92731); test: qHTS assay to identify small molecule antagonists of the estrogen receptor beta (ER-beta) signaling pathway (AID 1259378; active = well fitted inhibition curve with a large enough effect in the signal ratio in the repeat runs, not every such curve was filed as active; the % refers to the signal ratio)
In short: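 Antagonist mode: compounds added to beta-lactamase reporter HEK293T ER-beta-UAS cells stimulated with E2 (1nM final), 16 hr at 37C. LiveBLAzer B/G FRET substrate, 2 hours room temperature, fluorescence read-out.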

[5] = qHTS assay to identify small molecule agonists of the androgen receptor (AR) signaling pathway in the presence of an antagonist - cell viability counter screen (AID 1259379);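 note: MDA-kb2 human breast cancer cells carrying an MMTV luciferase reporter; series mostly up to about 92 µM; nearly all actives have a fitted effect of over 25% in size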
In short: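 Fluorescence from CellTiter-Fluor, added after 15 hr and read 1 hr later, gave cell viability. Cells were MDA-kb2 exposed to compounds (15 concentrations) in the presence of 3.0uM nilutamide at 37C, 0% CO2.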

[6] = qHTS assay to identify small molecule agonists of the estrogen receptor beta (ER-beta) signaling pathway - cell viability counter screen (AID 1259380); note: nearly all actives have a fitted effect of over 30% in size
In short: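 Same-well viability counter screen. Cells: ER-beta-UAS-bla HEK293T, plated 6 hr before compound, in 2% charcoal-stripped FBS. Compound exposure 16 hr, 37C; viability by CellTiter-Glo luminescence after 30 min at room temperature.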

[7] = biological target: Estrogen receptor (Homo sapiens) (UniProt P03372); test: qHTS assay to identify small molecule agonists of the estrogen receptor alpha (ER-alpha) signaling pathway in the presence of an antagonist (AID 1259383; calls by dose curve; note: top concentration of the series differs between compounds; nearly all actives have a fitted effect of over 15% in size)
In short: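 Cells are hormone-deprived for 5 days (charcoal-stripped FBS, no phenol red), plated for 24hr, spiked with 10.0nM ICI-182,780, then dosed at 15 concentrations. After 22hr at 37C, ONE-Glo luminescence reports ERE-luciferase activity.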

[8] = biological target: Thyrotropin receptor (Homo sapiens) (UniProt P16473); test: qHTS assay to identify small molecule antagonists of the thyroid stimulating hormone receptor (TSHR) signaling pathway (AID 1259385; calls by dose curve; note: nearly all actives have a fitted effect of over 20% in size)
In short: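 Antagonist mode: compound-treated TSHR-expressing HEK293 cells were stimulated with 1.5 ng/mL TSH (final) in presence of Ro20-1724 for 30 min at RT. HTRF cAMP detection after 1 h; each compound tested at 15 concentrations, triplicate.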

[9] = qHTS assay to identify small molecule agonists of the estrogen receptor alpha (ER-alpha) signaling pathway in the presence of an antagonist - cell viability counter screen (AID 1259386);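 note: series mostly up to about 92 µM; cells exposed to compounds for 22 h at 37 °C before the viability read; nearly all actives have a fitted effect of over 30% in size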
In short: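 Cells are starved of estrogens for 5 days in charcoal-stripped serum, seeded for 24hr and co-treated with ICI-182,780 (10.0nM final) and test compounds. After 22hr at 37C, viability is read as CellTiter-Fluor fluorescence.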

[10] = qHTS assay to identify small molecule antagonists of the progesterone receptor (PR) signaling pathway - cell viability counter screen (AID 1346798); note: series mostly up to about 92 µM; nearly all actives have a fitted effect of over 50% in size
In short: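 Same-well multiplex: after 16 hr at 37C with compound and R5020 stimulation, HEK293T cells carrying a UAS-bla reporter received LiveBLAzer substrate (2 hr RT), then CellTiter-Glo (30 min RT) for luminescent viability.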

[11] = qHTS assay to identify small molecule antagonists of the TGF-beta/Smad signaling pathway - cell viability counter screen (AID 1346824); note: nearly all actives have a fitted effect of over 50% in size
In short: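 Cytotoxicity counter-screen run in the same wells as the beta-lactamase Smad reporter read: CellTiter-Glo luminescence after 30 min at room temperature. HEK 293T SBE-bla cells had 5 hr compound exposure at 37 C with TGF-beta1 (0.25 ng/mL stock).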

[12] = qHTS assay to identify small molecule agonists of the TGF-beta/Smad signaling pathway - cell viability counter screen (AID 1346829); note: top concentration of the series differs between compounds; nearly all actives have a fitted effect of over 45% in size
In short: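 Tox21 qHTS format: SBE-bla HEK 293T cells treated with DMSO-dissolved compounds for 5 hr; CellTiter-Glo luminescence after 30 min at room temperature.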

[13] = qHTS assay to identify small molecule agonists of the TGF-beta/Smad signaling pathway (AID 1346859; active = well fitted activation curve with a large enough effect in the signal ratio in the repeat runs, not every such curve was filed as active; the % refers to the signal ratio; note: series mostly up to about 77 µM)
In short: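 Smad-responsive beta-lactamase reporter cells (HEK 293T) received compounds from DMSO stocks after overnight attachment, were incubated 5 hr, then treated 2 hr with FRET substrate before dual-emission fluorescence measurement (405 nm excitation).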

[14] = qHTS assay to identify small molecule antagonists of the estrogen receptor beta (ER-beta) signaling pathway - cell viability counter screen (AID 1259382);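 note: HEK293T cells carrying ER-beta-UAS-bla reporter stimulated with estradiol; series mostly up to about 92 µM; nearly all actives have a fitted effect of over 55% in size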
In short: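 Following a 6 hr plating period, HEK293T cells carrying a UAS-driven beta-lactamase reporter under ER-beta control received compounds and 1nM E2 (final). After 16 hr at 37C and 2 hr substrate loading, CellTiter-Glo luminescence indicated viability.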

[15] = qHTS assay to identify small molecule agonists or antagonists of the thyroid stimulating hormone receptor (TSHR) signaling pathway - wild type cell line counter screen (AID 1259384; calls by dose curve)
In short: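 Counter screen in untransfected Hek293: compounds (15-point titration, triplicate) plus phosphodiesterase inhibitor Ro20-1724 added after 18 h plating; 30 min RT. Intracellular cAMP via competitive d2/cryptate immunoassay, 1 h incubation.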

[16] = biological target: Progesterone receptor (Homo sapiens) (UniProt P06401); test: qHTS assay to identify small molecule antagonists of the progesterone receptor (PR) signaling pathway (AID 1346795; active = well fitted inhibition curve with a large enough effect in the signal ratio in the repeat runs, not every such curve was filed as active; the % refers to the signal ratio)
In short: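 HEK293T PR-UAS-bla reporter cells in charcoal-stripped serum (2%) received compound after a 6 hr settling period, followed by R5020 agonist at 1 nM final; 16 hr incubation preceded the FRET substrate step and fluorescence measurement.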

[17] = qHTS assay to identify small molecule agonists of the progesterone receptor (PR) signaling pathway - cell viability counter screen (AID 1346799; calls by dose curve; note: nearly all actives have a fitted effect of over 45% in size)
In short: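 Counter screen for cytotoxicity: compound-treated PR-UAS-bla HEK293T cells (16 hr, 37C, 5% CO2) were assayed with CellTiter-Glo, luminescence measured after 30 min at room temperature.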

[18] = biological target: Thyrotropin-releasing hormone receptor (Homo sapiens) (UniProt P34981); test: qHTS assay to identify small molecule antagonists of the thyrotropin-releasing hormone receptor (TRHR) signaling pathway (AID 1346877; active = well fitted inhibition curve with a large enough effect in the repeat runs, not every such curve was filed as active; note: series mostly up to about 51 µM)
In short: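 Cells (TRHR-HEK293) are plated and kept 18 h at 37 °C/5% CO2. A calcium-sensitive dye is added for 2 h, compound follows for 5 min at room temperature, and TRH is then given at 1 nM final.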

[19] = biological target: Progesterone receptor (Homo sapiens) (UniProt P06401); test: qHTS assay to identify small molecule agonists of the progesterone receptor (PR) signaling pathway (AID 1346784; calls by dose curve; note: nearly all actives have a fitted effect of over 30% in size)
In short: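 Agonist mode, quantitative HTS format in a HEK 293T line expressing a UAS-controlled beta-lactamase reporter; 16 hr compound exposure at 37C in 2% charcoal-stripped FBS, then LiveBLAzer B/G FRET fluorescence.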
% is set by controls: 0 for no effect and ±100 for the full control effect.

Estrogen receptor beta (Homo sapiens), sequence (Q92731 whole entry, looked up): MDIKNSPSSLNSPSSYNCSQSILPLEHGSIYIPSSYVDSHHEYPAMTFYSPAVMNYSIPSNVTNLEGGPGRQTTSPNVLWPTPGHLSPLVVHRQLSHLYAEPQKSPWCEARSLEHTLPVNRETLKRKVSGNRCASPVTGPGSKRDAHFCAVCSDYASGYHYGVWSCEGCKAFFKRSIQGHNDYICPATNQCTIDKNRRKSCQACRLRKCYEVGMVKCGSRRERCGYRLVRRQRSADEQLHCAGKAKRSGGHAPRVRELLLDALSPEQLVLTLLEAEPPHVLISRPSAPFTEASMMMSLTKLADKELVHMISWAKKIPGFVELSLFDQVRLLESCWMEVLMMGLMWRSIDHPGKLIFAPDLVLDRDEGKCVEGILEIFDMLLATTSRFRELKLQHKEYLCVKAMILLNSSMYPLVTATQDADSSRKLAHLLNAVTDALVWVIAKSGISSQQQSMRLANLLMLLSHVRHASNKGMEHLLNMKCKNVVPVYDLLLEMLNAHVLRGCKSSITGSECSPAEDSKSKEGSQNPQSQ
Estrogen receptor (Homo sapiens), sequence (P03372 whole entry, looked up): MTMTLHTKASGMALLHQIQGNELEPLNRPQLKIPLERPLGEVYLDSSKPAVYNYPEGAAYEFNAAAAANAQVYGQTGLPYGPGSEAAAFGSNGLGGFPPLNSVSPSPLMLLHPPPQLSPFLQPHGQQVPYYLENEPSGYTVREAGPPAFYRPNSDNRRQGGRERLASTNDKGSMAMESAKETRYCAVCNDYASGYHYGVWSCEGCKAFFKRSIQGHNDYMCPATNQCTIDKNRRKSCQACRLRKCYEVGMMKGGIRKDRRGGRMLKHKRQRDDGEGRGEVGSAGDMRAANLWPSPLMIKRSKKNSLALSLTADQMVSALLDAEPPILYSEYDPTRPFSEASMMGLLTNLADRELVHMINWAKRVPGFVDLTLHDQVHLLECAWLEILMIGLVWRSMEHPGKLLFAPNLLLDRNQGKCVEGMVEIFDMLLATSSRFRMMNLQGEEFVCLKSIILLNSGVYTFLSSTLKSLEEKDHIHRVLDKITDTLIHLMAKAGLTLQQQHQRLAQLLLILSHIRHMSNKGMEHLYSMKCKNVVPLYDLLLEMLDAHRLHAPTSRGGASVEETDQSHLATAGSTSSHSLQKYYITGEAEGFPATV
Progesterone receptor (Homo sapiens), sequence (P06401 whole entry, looked up): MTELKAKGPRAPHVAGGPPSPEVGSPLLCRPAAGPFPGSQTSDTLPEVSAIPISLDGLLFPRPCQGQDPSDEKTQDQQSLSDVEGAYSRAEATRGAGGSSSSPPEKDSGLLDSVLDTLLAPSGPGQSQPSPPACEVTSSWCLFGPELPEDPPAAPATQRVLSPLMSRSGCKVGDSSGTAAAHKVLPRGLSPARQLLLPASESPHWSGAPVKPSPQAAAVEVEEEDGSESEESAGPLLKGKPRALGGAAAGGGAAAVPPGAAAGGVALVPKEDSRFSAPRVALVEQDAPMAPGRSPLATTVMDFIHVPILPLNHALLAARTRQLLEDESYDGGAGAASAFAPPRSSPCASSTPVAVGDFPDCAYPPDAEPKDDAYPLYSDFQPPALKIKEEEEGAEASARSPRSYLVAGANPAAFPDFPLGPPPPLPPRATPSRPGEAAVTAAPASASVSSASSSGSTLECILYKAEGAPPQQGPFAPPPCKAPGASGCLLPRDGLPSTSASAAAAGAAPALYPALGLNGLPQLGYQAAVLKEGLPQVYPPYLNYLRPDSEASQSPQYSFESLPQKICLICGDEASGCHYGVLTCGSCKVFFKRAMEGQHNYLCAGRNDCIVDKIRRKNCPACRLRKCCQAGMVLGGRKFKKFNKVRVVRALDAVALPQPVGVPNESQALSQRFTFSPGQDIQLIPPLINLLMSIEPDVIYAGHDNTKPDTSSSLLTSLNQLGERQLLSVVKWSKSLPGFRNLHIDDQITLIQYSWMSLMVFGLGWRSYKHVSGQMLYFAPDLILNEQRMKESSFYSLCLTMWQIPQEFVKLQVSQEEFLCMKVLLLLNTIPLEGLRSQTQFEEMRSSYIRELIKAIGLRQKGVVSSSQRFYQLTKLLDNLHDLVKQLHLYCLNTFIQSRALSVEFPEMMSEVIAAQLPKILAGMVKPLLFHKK
Thyrotropin receptor (Homo sapiens), sequence (P16473 whole entry, looked up): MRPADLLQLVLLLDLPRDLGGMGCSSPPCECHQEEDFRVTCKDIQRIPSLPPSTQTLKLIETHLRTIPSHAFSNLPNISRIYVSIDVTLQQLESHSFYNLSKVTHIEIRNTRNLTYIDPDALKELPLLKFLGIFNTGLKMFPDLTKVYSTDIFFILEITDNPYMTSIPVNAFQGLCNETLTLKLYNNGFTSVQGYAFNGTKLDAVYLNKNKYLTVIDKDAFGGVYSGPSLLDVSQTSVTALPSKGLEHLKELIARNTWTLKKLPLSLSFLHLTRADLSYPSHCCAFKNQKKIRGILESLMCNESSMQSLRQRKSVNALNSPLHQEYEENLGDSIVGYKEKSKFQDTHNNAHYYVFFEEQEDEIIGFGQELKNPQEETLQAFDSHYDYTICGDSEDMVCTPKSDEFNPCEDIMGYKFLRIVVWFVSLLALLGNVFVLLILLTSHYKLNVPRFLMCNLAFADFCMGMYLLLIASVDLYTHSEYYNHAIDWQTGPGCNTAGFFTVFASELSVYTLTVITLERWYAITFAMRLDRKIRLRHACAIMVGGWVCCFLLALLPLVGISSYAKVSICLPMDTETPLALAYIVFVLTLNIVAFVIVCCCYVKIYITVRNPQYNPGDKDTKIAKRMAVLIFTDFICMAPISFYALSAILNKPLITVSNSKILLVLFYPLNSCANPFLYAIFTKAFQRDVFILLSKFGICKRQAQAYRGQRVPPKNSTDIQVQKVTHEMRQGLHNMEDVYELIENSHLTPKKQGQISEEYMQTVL
Thyrotropin-releasing hormone receptor (Homo sapiens), sequence (P34981 whole entry, looked up): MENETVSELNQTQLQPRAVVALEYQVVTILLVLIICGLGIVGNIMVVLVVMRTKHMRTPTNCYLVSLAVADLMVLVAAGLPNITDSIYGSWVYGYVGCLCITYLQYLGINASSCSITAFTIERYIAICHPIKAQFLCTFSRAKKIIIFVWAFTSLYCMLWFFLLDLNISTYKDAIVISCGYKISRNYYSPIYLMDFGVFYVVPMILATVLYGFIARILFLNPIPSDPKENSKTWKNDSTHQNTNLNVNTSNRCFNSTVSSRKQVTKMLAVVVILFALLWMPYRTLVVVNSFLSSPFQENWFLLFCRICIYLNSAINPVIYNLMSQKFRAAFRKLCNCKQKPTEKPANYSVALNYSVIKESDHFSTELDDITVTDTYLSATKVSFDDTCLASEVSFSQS

CC(C)(C)CC(C)(C)N
inactive: Potency [1] | Potency [2] | outcome [3] | Potency [4] | Potency [5] | Potency [6] | Potency [7] | Potency [8] | outcome [9] | Potency [10] | outcome [11] | outcome [12] | outcome [13]

NC(=S)Nc1cccc2ccccc12
inactive: activity change [1] -0.099% [at 8.39 µM, stronger effect = higher value] | activity change, negative = inhibition [2] 0.0462% [at 8.39 µM] | activation [3] -0.309% [at 8.39 µM] | activity, negative = inhibition [4] -5.64% [at 8.39 µM] | activity change, negative = cytotoxicity [5] -0.514% [at 8.39 µM] | activity change, negative = cytotoxicity [6] -0.0461% [at 8.39 µM] | activity change, negative = cytotoxicity [14] 8.83% [at 8.39 µM] | cAMP activity change [15] 4.82% [at 8.39 µM] | activity change, negative = inhibition [8] 2.83% [at 8.39 µM] | activity change, negative = cytotoxicity [9] 0.0918% [at 8.39 µM] | activity change, negative = inhibition [16] -2.03% [at 8.39 µM] | activity change, negative = cytotoxicity [10] -13.4% [at 8.39 µM] | activity change, negative = cytotoxicity [17] -0.848% [at 8.39 µM] | viability change, negative = cytotoxic [11] 11.5% [at 6.97 µM] | activity change, negative = cytotoxicity [12] -4.69% [at 6.97 µM] | activation [13] -0.913% [at 6.97 µM] | activity, negative = inhibition [18] -0.447% [at 4.65 µM]

O=C(O)/C=C/c1ccc(Cn2ccnc2)cc1
inactive: Potency [1] | Potency [2] | outcome [3] | Potency [4] | Potency [5] | Potency [6] | Potency [14] | outcome [9] | Potency [19] | Potency [16] | Potency [10] | Potency [17] | outcome [11] | outcome [12] | outcome [13] | outcome [18]

c1ccc(CCCc2ccccn2)cc1
inactive: Potency [1] | Potency [2] | outcome [3] | Potency [4] | Potency [5] | Potency [6] | Potency [14] | outcome [15] | Potency [8] | outcome [9] | Potency [19] | Potency [16] | Potency [10] | Potency [17] | outcome [11] | outcome [12] | outcome [13] | outcome [18]

Nc1[nH]c(=O)ncc1F
inactive: Potency [1] | Potency [2] | outcome [3] | Potency [4] | Potency [5] | Potency [14] | Potency [7] | outcome [9] | Potency [19] | Potency [16] | Potency [10] | Potency [17] | outcome [11] | outcome [13]

N#CCc1ccccc1[N+](=O)[O-]
inactive: Potency [1] | Potency [2] | outcome [3] | Potency [4] | Potency [6] | Potency [14] | outcome [15] | Potency [8] | outcome [9] | Potency [19] | Potency [16] | Potency [10] | outcome [11] | outcome [12] | outcome [13] | outcome [18]

CC(C)(C)N(CCO)CCO
inactive: Potency [1] | Potency [2] | outcome [3] | Potency [4] | Potency [6] | Potency [14] | Potency [7] | outcome [15] | Potency [8] | outcome [9] | Potency [19] | Potency [16] | Potency [10] | Potency [17] | outcome [11] | outcome [12] | outcome [13] | outcome [18]
